Measurements from the supplement of paper PMC10849652.
About 8,800 targets were measured; listed, in parts, are those with a hit and a random draw of the rest. About 0.5% of all pairs of compound and target were hits. Unmarked numbers belong to inactive results.

Legend:
Test in all cases: log2 fold change, soluble protein after heating vs DMSO (PISA); higher = thermal stabilisation; K562 lysate, 10 uM; active = over 0.2 and 3.5 SD of the protein, either way, in both replicates (recomputed)
[1] = compound: C#Cc1cccc(Nc2ncnc3cc(OCCOC)c(OCCOC)cc23)c1 [erlotinib]
Summary of the method: (§1)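 Quantification was by TMTpro 16plex LC-MS/MS with equalised channel sums, applied to the supernatant after 21,000xg for 90 min. Samples were crude K562 extract at 1 mg/mL protein in PBS pH 7.4 with 1 mM MgCl2, treated with 10 μM compound for 30 min, heated for 3 min across 48°C-58°C, pooled and brought to 0.5% NP-40 at 4°C. Values are log-two fold changes in thermal stability relative to solvent controls, from duplicates.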

[2] = compound: C/C(=N\NC(=O)C1=CC(=CC=C1)S(=O)(=O)N2CCOCC2)/C3=C(C=CC(=C3)Cl)O
Summary of the method: as §1

[3] = compound: C1=CC(=CC=C1C2=NC3=C(N2)C=C(C=C3)C(=O)N)OC4=CC=C(C=C4)Cl
Summary of the method: as §1

[4] = compound: C1=CC2=C(C=CC(=C2)/C=C\3/C(=O)NC(=NCC4=CC=CS4)S3)N=C1
Summary of the method: as §1

[5] = compound: C1=CC2=NC=CN=C2C=C1/C=C/3\C(=O)NC(=O)S3
Summary of the method: as §1

[6] = compound: C1=CC=C(C=C1)C2=NC(=C(N2)C3=CC=NC=C3)C4=CC(=C(C=C4)Cl)O
Summary of the method: as §1

[7] = compound: C1=CC=C2C(=C1)C3=NNC4=CC=CC(=C43)C2=O
Summary of the method: as §1

[8] = compound: C1CCN(C1)C(=O)NC2=CC=CC(=C2)NC3=NC=C(C(=N3)NCCC4=CN=CN4)Br
Summary of the method: as §1

[9] = compound: C1CN(CCC1(CC2=CC=C(C=C2)Cl)N)C3=NC=NC4=C3C=CN4
Summary of the method: as §1

[10] = compound: C1COCCN1CCN2C3=CC=CC=C3N=C2NC(=O)C4=CC(=CC=C4)[N+](=O)[O-] [IRAK-1-4 Inhibitor I]
Summary of the method: as §1

[11] = compound: C=CC(=O)N1CCC[C@@H](n2nc(-c3ccc(Oc4ccccc4)cc3)c3c(N)ncnc32)C1 [ibrutinib]
Summary of the method: as §1

[12] = compound: CC(=O)c1cnc2ccc(-c3cc(Cl)c(O)c(Cl)c3)nc2c1N[C@H]1CC[C@H](CN(C)C)CC1
Summary of the method: as §1

[13] = compound: CC(C)(C)Cn1c(N)nc2ccc(-c3[nH]c(C(C)(C)C)nc3-c3ccc(F)cc3)nc21 [ralimetinib]
Summary of the method: as §1

[14] = compound: CC(C)(O)CC(=O)NCCn1ccc2ncnc(Nc3ccc(Oc4cccc(C(F)(F)F)c4)c(Cl)c3)c21
Summary of the method: as §1

[15] = compound: CC(C)C1=C2N=C(C=C(N2N=C1)NCC3=CC=CC=C3)NCCCCCCN
Summary of the method: as §1

[16] = compound: CC1=C(C(CC(=O)N1)C2=CC=C(C=C2)C(F)(F)F)C(=O)NC3=C(C=C4C(=C3)C=NN4)F
Summary of the method: as §1

[17] = compound: CC1=C(C2=C(C=C1)C(=O)C3=CC=CC=C3N2CCCN)C
Summary of the method: as §1

[18] = compound: CC1=C(C=C(C=C1)NC(=O)C2=CC(=CC=C2)C(C)(C)C#N)NC3=CC4=C(C=C3)N=CN(C4=O)C
Summary of the method: as §1

[19] = compound: CC1=C(C=C(C=C1)NC(=O)C2=CC(=CC=C2)N(C)C)NC(=O)C3=CC=C(C=C3)O
Summary of the method: as §1

[20] = compound: CC1=CC=C(C=C1)SC2=C3C=C(SC3=CN=C2)C(=O)N
Summary of the method: as §1

Sequence of UniProt Q9P2J5 (Q9P2J5 whole entry, looked up): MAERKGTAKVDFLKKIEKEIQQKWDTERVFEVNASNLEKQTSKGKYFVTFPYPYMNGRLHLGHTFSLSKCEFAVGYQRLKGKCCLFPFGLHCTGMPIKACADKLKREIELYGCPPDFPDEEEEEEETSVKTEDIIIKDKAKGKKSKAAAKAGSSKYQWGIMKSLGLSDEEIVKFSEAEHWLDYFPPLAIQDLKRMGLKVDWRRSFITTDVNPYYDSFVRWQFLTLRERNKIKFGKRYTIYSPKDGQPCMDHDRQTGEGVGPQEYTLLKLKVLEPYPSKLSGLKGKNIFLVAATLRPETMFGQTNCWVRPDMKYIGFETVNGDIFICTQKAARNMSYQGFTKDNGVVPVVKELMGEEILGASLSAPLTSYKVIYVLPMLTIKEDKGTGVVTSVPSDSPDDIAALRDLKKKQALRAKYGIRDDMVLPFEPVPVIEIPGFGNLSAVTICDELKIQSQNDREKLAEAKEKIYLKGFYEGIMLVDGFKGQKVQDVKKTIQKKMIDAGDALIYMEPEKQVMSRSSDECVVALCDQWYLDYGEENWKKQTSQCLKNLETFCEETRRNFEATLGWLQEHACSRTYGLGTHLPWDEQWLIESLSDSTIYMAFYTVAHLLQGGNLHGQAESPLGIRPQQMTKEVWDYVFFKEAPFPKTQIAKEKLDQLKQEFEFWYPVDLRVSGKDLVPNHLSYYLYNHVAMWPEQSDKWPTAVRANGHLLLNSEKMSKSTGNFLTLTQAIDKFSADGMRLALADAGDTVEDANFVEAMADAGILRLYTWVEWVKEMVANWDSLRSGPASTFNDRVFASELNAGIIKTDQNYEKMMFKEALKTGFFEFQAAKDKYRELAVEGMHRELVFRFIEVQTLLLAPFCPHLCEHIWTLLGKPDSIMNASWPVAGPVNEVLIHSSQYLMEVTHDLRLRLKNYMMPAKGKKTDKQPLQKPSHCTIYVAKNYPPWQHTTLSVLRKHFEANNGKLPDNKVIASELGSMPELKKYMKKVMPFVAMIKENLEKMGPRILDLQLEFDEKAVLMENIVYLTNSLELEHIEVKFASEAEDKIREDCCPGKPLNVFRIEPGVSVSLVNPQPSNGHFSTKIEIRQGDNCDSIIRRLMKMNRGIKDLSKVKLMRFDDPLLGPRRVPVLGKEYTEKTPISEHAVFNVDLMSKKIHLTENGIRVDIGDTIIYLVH
Sequence of UniProt P36507 (P36507 whole entry, looked up): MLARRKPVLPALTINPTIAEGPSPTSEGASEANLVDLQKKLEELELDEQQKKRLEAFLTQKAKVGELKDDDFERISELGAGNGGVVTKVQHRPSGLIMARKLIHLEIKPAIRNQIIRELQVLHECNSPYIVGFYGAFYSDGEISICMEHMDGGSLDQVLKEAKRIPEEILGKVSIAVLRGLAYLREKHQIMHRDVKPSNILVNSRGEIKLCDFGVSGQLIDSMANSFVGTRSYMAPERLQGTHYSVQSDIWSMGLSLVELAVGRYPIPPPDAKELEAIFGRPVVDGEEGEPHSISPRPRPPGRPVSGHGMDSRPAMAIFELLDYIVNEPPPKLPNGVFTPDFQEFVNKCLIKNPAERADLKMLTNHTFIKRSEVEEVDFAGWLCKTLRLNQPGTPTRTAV
Sequence of UniProt Q8N5G2 (Q8N5G2 whole entry, looked up): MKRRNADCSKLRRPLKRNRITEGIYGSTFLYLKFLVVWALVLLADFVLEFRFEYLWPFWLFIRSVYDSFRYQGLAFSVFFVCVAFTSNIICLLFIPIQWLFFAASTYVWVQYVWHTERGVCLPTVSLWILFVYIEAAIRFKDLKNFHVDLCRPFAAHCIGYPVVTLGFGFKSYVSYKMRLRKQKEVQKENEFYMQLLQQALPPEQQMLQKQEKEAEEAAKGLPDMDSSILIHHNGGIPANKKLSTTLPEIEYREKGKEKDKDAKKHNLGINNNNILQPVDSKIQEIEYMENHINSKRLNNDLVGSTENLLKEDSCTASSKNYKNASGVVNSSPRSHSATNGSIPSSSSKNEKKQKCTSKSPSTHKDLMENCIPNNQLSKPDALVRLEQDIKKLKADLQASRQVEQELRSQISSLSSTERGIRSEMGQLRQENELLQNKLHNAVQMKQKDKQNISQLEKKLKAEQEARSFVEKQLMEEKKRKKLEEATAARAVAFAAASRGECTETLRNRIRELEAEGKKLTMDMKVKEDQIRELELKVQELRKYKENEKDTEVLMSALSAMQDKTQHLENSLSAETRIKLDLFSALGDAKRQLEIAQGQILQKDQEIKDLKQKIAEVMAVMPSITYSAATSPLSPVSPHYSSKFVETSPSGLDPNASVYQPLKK
Sequence of UniProt O14880 (O14880 whole entry, looked up): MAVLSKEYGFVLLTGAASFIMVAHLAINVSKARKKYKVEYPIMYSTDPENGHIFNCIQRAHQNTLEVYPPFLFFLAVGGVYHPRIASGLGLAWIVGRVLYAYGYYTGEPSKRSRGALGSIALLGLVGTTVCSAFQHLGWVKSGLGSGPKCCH
Sequence of UniProt Q8N4C8 (Q8N4C8 whole entry, looked up): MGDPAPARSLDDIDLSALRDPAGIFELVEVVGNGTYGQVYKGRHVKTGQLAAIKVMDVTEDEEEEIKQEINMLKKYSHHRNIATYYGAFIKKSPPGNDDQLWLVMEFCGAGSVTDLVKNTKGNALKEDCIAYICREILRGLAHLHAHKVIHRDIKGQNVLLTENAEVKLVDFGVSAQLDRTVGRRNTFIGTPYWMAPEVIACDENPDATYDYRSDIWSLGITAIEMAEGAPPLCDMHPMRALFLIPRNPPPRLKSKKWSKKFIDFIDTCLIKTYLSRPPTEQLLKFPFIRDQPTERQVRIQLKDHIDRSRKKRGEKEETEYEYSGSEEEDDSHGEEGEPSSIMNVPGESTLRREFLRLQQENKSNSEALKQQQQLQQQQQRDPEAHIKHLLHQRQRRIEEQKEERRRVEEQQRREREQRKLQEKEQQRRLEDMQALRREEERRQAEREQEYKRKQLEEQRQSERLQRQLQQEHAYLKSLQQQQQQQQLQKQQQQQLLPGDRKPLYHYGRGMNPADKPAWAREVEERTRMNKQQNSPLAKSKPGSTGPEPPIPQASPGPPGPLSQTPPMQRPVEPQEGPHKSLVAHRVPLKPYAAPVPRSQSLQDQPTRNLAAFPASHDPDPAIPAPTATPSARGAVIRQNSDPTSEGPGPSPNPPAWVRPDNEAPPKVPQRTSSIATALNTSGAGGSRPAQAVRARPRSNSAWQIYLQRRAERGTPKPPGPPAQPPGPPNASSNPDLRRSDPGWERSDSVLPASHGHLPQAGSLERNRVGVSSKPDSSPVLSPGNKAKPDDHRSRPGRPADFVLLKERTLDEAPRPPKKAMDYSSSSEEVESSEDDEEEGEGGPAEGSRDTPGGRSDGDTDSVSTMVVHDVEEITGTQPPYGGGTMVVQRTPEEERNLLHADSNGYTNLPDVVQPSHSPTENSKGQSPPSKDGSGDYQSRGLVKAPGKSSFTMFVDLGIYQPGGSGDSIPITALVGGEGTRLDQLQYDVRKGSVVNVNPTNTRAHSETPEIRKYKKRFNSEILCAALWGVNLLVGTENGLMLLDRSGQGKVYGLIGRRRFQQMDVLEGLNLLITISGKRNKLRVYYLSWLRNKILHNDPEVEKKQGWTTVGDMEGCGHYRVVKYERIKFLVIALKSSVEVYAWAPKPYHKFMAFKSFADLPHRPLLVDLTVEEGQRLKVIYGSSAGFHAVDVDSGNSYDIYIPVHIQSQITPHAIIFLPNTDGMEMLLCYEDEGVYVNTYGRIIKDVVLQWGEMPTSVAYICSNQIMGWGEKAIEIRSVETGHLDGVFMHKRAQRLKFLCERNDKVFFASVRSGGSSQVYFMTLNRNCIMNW
Sequence of UniProt Q9BW19 (Q9BW19 whole entry, looked up): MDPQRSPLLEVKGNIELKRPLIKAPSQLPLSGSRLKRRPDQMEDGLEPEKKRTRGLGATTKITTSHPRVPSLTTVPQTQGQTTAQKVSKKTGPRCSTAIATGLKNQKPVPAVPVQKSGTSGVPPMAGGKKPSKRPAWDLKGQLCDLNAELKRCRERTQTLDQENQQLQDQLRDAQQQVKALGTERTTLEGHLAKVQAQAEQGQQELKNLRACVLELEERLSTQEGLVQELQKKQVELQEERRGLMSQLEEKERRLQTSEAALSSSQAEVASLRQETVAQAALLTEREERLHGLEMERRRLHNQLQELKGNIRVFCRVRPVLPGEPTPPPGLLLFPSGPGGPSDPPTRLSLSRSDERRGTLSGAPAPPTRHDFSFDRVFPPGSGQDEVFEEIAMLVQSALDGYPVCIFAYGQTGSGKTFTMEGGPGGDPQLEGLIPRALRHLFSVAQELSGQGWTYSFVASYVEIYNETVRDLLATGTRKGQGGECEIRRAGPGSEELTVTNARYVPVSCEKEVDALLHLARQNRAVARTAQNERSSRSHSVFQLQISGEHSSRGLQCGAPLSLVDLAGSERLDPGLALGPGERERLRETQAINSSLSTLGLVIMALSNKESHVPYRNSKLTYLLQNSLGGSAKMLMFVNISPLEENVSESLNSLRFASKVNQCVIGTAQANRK
Sequence of UniProt Q9BTE3 (Q9BTE3 whole entry, looked up): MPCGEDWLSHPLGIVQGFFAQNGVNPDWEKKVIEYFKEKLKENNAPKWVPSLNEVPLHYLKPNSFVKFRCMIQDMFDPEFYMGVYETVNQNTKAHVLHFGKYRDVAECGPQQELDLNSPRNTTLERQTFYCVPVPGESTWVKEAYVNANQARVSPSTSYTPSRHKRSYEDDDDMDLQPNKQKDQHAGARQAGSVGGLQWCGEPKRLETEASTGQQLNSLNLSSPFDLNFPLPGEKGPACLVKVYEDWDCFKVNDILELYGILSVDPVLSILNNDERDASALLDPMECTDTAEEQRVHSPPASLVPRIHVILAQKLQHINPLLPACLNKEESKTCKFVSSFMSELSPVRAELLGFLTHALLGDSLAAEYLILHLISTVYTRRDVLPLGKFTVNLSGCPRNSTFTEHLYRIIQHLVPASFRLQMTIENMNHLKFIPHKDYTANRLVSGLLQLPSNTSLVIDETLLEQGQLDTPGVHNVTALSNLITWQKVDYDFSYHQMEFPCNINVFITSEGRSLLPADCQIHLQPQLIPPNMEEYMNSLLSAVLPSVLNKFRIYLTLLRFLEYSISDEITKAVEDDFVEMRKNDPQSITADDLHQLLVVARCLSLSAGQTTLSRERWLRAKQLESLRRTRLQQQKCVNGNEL

Target	log2 fold change [1]	log2 fold change [2]	log2 fold change [3]	log2 fold change [4]	log2 fold change [5]	log2 fold change [6]	log2 fold change [7]	log2 fold change [8]	log2 fold change [9]	log2 fold change [10]	log2 fold change [11]	log2 fold change [12]	log2 fold change [13]	log2 fold change [14]	log2 fold change [15]	log2 fold change [16]	log2 fold change [17]	log2 fold change [18]	log2 fold change [19]	log2 fold change [20]
MACO1 (UniProt Q8N5G2)	-0.072	-0.009	-0.005	-0.161	0.062	-0.022	-0.336 (active)	0	0.012	0.022	0	0.043	-0.003	-0.04	0.01	0.018	-0.043	-0.023	-0.002	0.095
LBR (UniProt Q14739)	0.03	0.052	-0.066	-0.021	-0.081	-0.028	-0.08	-0.032	0.005	0.028	0.034	-0.01	0.019	-0.121	-0.029	0.018	0.065	-0.089	-0.026	-0.036
MGST3 (UniProt O14880)	0.007	0.011	0.008	0.022	0.011	-0.021	-0.054	-0.009	-0.035	0.019	0.06	-0.004	0.041	-0.046	-0.009	-0.004	-0.03	0.042	0.006	-0.025
LZTR1 (UniProt Q8N653)	0.051	0.099	-0.018	-0.015	0.022	-0.005	-0.071	0.066	0.106	0.08	-0.074	-0.441	-0.023	0.102	0.009	0.048	-0.014	-0.001	0.113	0.041
LARS (UniProt Q9P2J5)	0.021	0.05	-0.024	0.024	0.013	0.016	-0.026	-0.012	-0.002	-0.032	-0.021	-0.003	0.023	0.048	0.021	-0.001	-0.017	-0.041	0.029	0.022
MFF isoform 2 (UniProt Q9GZY8)	0.006	-0.056	0.021	-0.009	-0.014	-0.035	-0.005	0.024	0.037	0.018	0.007	-0.044	-0.03	-0.033	-0.052	0	0.004	0.032	0.022	-0.024
MED16 (UniProt Q9Y2X0)	0.018	-0.033	0.001	0.019	-0.011	0.008	-0.071	0.01	-0.045	-0.001	-0.113	-0.012	0.057	0.046	-0.014	0.021	-0.01	-0.038	-0.018	0.005
KIF15 (UniProt Q9NS87)	0.004	0.025	-0.01	0.011	-0.019	0.048	-0.054	-0.04	-0.019	-0.012	-0.017	0.006	0.008	-0.022	0.01	0.022	-0.027	0.02	0.036	-0.015
MCMBP (UniProt Q9BTE3)	0.038	0.069	0.024	0.063	0.01	-0.017	0.001	-0.023	0.072	0	0.001	-0.007	0.016	0.038	-0.009	0	0.008	0.008	0.011	0.014
KIFC1 (UniProt Q9BW19)	0.003	0.061	0.011	-0.002	-0.048	0.011	-0.012	-0.009	0.025	-0.023	0.021	-0.002	-0.025	0.007	-0.012	-0.009	0.004	0.002	0.011	0.002
MINK1 (UniProt Q8N4C8)	0.057	0.058	-0.059	0.135	0.045	-0.141	0	0.016	-0.037	0.061	-0.003	0.013	0.042	-0.051	0.119	-0.144	-0.03	-0.008	0.013	0.021
MAP3K4 (UniProt Q9Y6R4)	0.051	-0.027	-0.026	0.011	-0.014	0.018	0.105	0.051	-0.101	-0.013	0.046	0.19	0	0.005	-0.039	-0.015	-0.012	-0.006	-0.001	-0.027
KNL1 (UniProt Q8NG31)	-0.005	-0.015	0.002	0	-0.017	0.019	-0.015	0.006	-0.007	0.002	0.009	-0.014	0.012	-0.032	0.013	0.012	-0.022	0	0.004	0.012
MRPL12 (UniProt P52815)	0.046	-0.02	-0.013	0.041	-0.015	-0.015	0.014	-0.007	0.077	-0.029	0.082	-0.05	0.006	-0.013	-0.029	-0.042	0	0.026	0.012	0.076
MARK3 (UniProt P27448)	0.089	-0.074	-0.007	0.07	-0.051	0.016	-0.218	-0.213	-0.023	-0.035	0.03	-0.081	0.028	-0.016	0.041	0.005	-0.009	0.075	0.016	0
MAP2K2 (UniProt P36507)	0.049	0.005	0.023	-0.023	-0.006	0.001	0.249	0.219	0.017	0	0.239	0.443 (active)	-0.052	0.173	-0.007	-0.009	-0.033	-0.017	0.013	-0.014
